The source of these data is ChEMBL document CHEMBL4513216, “Probing the Open Global Health Chemical Diversity Library for Multistage-Active Starting Points for Next-Generation Antimalarials” (ACS Infect Dis, 2020).

The campaign covered roughly 68,000 compounds. About 2,700 (4%) showed an effect of 50% or more. Many of the other results were omitted from the sample, so strong results are more common in it than they were.

The subject of this test is Plasmodium berghei. The test can be described thus: Screen against P. berghei liver stage (PbLuc), transformed with Luciferase, at 2uM. As to conditions: tested at 2 uM. Format: functional, HepG2.
On to `Cc1ccc2cc(CN(C)Cc3ccncn3)c(=O)[nH]c2c1`, for which the INHIBITION is recorded as -20.98%. As to `CC(C)[C@@H]1CN(C(=O)C2(c3ccccc3)CC2)C[C@H]1C(=O)O`, the INHIBITION was 69.67%. Take `Cc1ccc(CN2Cc3cnn(C)c3C(COCC3CC3)C2)o1` (stereo not given): the INHIBITION is recorded as 47.63%.

For `CCS(=O)(=O)N1CCc2c(nc(C3CCCN3)nc2NC)C1` (stereo not given), the INHIBITION stood at 40.35%. For the compound `CC(C)NC(=O)C1CN(C(=O)N(C)C)CC12CCOCC2` (stereo not given), the INHIBITION turned out to be 58.87%.

As for `Cn1ccc(NCc2cc3cc(F)ccc3o2)n1`, the INHIBITION amounted to 5.1%.

Regarding `CCNC(=O)C1CCN(c2nc(-c3ccco3)nc3c2CCNCC3)C1` (stereo not given), the INHIBITION was 40.47%. As for `Cc1ccc(C(=O)N(Cc2ccccc2F)C2CC2)c(=O)[nH]1`, the INHIBITION is -2.23%. The same measure for `O=C(CN1CCN(c2ncccn2)[C@@H]2CS(=O)(=O)C[C@@H]21)N1CCCCC1`: 14.19%; for `CCCC(=O)N1CCC(c2nn(C)c(=O)n2-c2ccccc2)CC1`: 60.64%. On to `Cc1noc(NC(=O)c2ccc(Br)cc2)n1`, for which the INHIBITION was -43.47%. As for `CN(C)c1ncccc1NC(=O)COCC1CC1`, the INHIBITION is reported as 64.35%. Consider `Cc1ccc(CN2CCC3(CCC(C(=O)N(C)C)O3)CC2)o1` (stereo not given), for which the INHIBITION was 5.14%. Turning to `COC(=O)NCC(=O)NCC(C)(C)c1cccc(Br)c1`, the INHIBITION came out at 19.07%. In the case of `CCNC(=O)NC(=O)CN1CCOC(c2ccc(Br)cc2)C1` (stereo not given), the INHIBITION is 59.94%.

Take `Cc1ccc2c(c1)CN(C(=O)C1CCCCC1)C(CN(C)C)CO2` (stereo not given): the INHIBITION is recorded as 38.1%. As for `COc1cc(C2CC(=O)Nc3c2nc2n3CCCC2)ccc1O` (stereo not given), the INHIBITION is 0.1%. Take `c1cnc(NC[C@@H]2CCC[C@@H]3CN(Cc4csnn4)C[C@@H]32)nc1`: the INHIBITION is given as 55.7%. `CCc1noc(C(C)Sc2nnc(C3CC3)n2CC(N)=O)n1` (stereo not given): the INHIBITION is 35.26%. The result for `CN(C)S(=O)(=O)N1CCC(c2ccncn2)CC1` reads -5.42%.

Turning to `OC1(Cn2ccc3ncccc32)CCN(Cc2cccnc2)CC1`, the INHIBITION worked out at 53.24%. For `O=C(c1ccc(F)c(F)c1)N1C[C@H]2CNC[C@H]2C1`, the INHIBITION was -9.69%.

Take `CC(=O)Nc1ccc(C(=O)N(C)Cc2cccc(F)c2)s1`: the INHIBITION was 45.05%. Consider `CC(C)(C)OC(=O)N1CCN(C(=O)c2cnn3c2OCCC3)CC1`, for which the INHIBITION came to -14.01%. Take `Cc1ncccc1CNc1ccc(OCCO)nc1`: the INHIBITION is 3.49%. With `COc1ccc(NC(=O)CN2CCS(=O)(=O)CC2)cn1`, the INHIBITION stood at -9.39%. In the case of `O=C(c1cc(C2CC2)on1)N1CCC(Oc2ncccc2Cl)CC1`, the INHIBITION is listed as -22.8%.

As for `CC(C)n1ccnc1CN1CCCN(C(=O)CC2CCCO2)CC1` (stereo not given), the INHIBITION came out at 33.82%.

`CN1C(=O)CCC12CCN(c1ccc(C#N)cn1)CC2`: the INHIBITION is reported as 5.22%. In the case of `Cc1ccc(CN2CCC3(CC2)CC(c2cccnc2)C(=O)N3C)o1` (stereo not given), the INHIBITION is reported as 8.6%.

On to `COc1cccc(CN2CCC3(CCN(c4ncc(C)cn4)CC3)C2)c1`, for which the INHIBITION is 13.26%. Consider `O=C(COCCOc1ccccc1)N1CCCC(n2ccnc2)C1` (stereo not given), for which the INHIBITION is on record as 29.12%. The same measure for `CCC(C)N(Cc1ccncc1)C(=O)CCSC` (stereo not given): -20.95%.

In the case of `Cc1cc(C)n(C2CCCN(C(=O)c3ccnc(N(C)C)c3)C2)n1` (stereo not given), the INHIBITION is reported as 3.17%.

On to `CCc1cc(CNCc2ccccc2N(C)C2CCN(C)CC2)on1`, for which the INHIBITION stood at -19.27%.

For `Cc1cccc(CN2CCC23CCCNC3)n1` (stereo not given), the INHIBITION was 20.51%. Consider `O=C(CC1CC1)N[C@@H]1CN(Cc2ccccn2)C[C@@H]2CCCO[C@@H]21`, for which the INHIBITION was found to be -5.84%. `O=C1COC2(COCCN(Cc3cccnc3)C2)CN1c1ccccc1` (stereo not given): the INHIBITION is on record as -43.73%. On to `CC(CCNC(=O)NCCNc1cnccn1)c1ccccc1` (stereo not given), for which the INHIBITION was -24.05%. With `CN1CCCCC1c1ncc2c(n1)CCN(Cc1ccc(Cl)c(F)c1)C2` (stereo not given), the INHIBITION is 56.99%. In the case of `CCC1(C)Cc2ccccc2-c2nc(NCCCO)nc(O)c21` (stereo not given), the INHIBITION is on record as 44.7%. Take `O[C@@H]1C[C@@H](c2nc(Cc3ccccc3)no2)N(Cc2ccc(F)cc2)C1`: the INHIBITION was 30.63%. On to `Cn1ncc2c1CCCC2NCc1cccc(F)c1` (stereo not given), for which the INHIBITION was -33.95%. Consider `Cc1ccc(C(=O)N2CCc3ncc(Cn4cccn4)n3CC2)cn1`, for which the INHIBITION worked out at 16.43%. Regarding `CNC(=O)N1CCC2(COCc3c(C)nc(NCc4ccco4)nc32)C1` (stereo not given), the INHIBITION worked out at 16.91%.

For the compound `CSC1(CNC(=O)NC(C)c2ccc(F)c(F)c2)CCOCC1` (stereo not given), the INHIBITION amounted to -90.61%. In the case of `FC(F)(F)c1ccnc(N2CCCN(C3CCOCC3)CC2)c1`, the INHIBITION is on record as -26.2%. As for `O=C(NCc1c(F)cccc1Cl)c1cc(CN2CCCC(O)C2)on1` (stereo not given), the INHIBITION worked out at 52.51%. `CCN(Cc1noc(C2CC2)n1)C(=O)c1onc2ccccc12`: the INHIBITION turned out to be 51.31%. In the case of `Cc1ccc(CNC(C)c2ccc(N3CCN(C)CC3)c(F)c2)o1` (stereo not given), the INHIBITION was 14.89%.
